# From PubChem BioAssay (EPA / NIEHS)
# Results filed as inconclusive are left out. Calls of active or inactive are those of the source. How the source made its calls, unless noted: active means hit-call score of the fitted dose curve at least 0.9, where 1 is the maximum; inconclusive means response in the unintended direction; inactive means score below 0.9.
# Assays:
# [1] = molecular target: Androgen receptor (Homo sapiens) (UniProt P10275); test: ATG_AR_TRANS: Attagene TRANS-FACTORIAL HepG2 Assay for human Androgen Receptor (AR) (AID 2282973); details: HepG2 Attagene TRANS-FACTORIAL AR reporter transcription
# Chain of Androgen receptor (Homo sapiens) (P10275 whole entry, looked up, the tested form may be a part): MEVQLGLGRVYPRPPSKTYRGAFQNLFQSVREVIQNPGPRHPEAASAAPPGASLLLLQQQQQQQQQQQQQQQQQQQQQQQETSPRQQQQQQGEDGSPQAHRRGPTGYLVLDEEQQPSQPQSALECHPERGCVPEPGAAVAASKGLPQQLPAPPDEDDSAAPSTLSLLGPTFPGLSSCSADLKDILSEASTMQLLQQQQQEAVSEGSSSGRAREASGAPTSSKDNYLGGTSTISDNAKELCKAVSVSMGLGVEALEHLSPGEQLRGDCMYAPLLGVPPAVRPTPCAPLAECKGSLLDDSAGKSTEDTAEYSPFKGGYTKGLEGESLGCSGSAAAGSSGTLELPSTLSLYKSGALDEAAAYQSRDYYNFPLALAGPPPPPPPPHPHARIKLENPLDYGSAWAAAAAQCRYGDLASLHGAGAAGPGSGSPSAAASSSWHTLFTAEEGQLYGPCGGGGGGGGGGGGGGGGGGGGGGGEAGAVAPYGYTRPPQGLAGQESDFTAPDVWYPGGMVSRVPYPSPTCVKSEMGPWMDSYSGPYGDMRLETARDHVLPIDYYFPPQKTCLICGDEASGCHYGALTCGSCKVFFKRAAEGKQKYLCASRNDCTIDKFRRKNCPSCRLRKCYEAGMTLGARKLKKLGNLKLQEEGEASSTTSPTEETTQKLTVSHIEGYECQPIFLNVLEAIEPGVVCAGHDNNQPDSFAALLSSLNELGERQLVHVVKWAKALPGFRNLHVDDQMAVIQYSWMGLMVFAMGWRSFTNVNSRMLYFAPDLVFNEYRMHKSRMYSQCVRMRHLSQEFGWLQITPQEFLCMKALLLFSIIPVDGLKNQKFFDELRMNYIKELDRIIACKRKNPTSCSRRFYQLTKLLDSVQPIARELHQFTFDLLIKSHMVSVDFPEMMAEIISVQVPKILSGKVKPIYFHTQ
# How it was run: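 Transfected HepG2, 24 h treatment, chimeric NR-Gal4 driving GAL4-UAS reporters. mRNA induction by RT-PCR/capillary electrophoresis fluorescence; DMSO as negative control and baseline.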
# [2] = Tanguay_ZF_120hpf_MUSC: Oregon State University Tanguay Lab 120 Hour Post-fertilization zebrafish Assay for Muscle Malformation (AID 2284401; active means hit-call score of the fitted dose curve at least 0.9, where 1 is the maximum; inactive means score below 0.9)
# How it was run: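 Scored as a binary brightfield endpoint at 120 hpf, fitted versus DMSO. Single dechorionated wild-type (Tropical 5D) zebrafish embryos per well, statically exposed at 28C from 6 hpf onward with final DMSO 0.64%.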
# [3] = system: rat CYP2B1, gene 24300; test: NVS_ADME_rCYP2B1: NovaScreen (NVS) CYP450-related Enzyme Activity (ADME) Assay for rat CYP2B1 (AID 2283117)
# How it was run: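 Cell-free fluorescence enzyme assay, recombinant rat CYP2B1, 0.75 h after dosing. Single-concentration duplicates at 10 uM preceded concentration series (max 20 uM) for actives; acetonitrile as negative-control baseline.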
# [4] = molecular target: human Acetylcholinesterase (AChE), ACHE (gene 43) (UniProt P22303); test: NVS_ENZ_hAChE: NovaScreen (NVS) Enzymatic Assay for human Acetylcholinesterase (AChE) (AID 2283129)
# Chain of human Acetylcholinesterase (AChE), ACHE (gene 43) (P22303 whole entry, looked up): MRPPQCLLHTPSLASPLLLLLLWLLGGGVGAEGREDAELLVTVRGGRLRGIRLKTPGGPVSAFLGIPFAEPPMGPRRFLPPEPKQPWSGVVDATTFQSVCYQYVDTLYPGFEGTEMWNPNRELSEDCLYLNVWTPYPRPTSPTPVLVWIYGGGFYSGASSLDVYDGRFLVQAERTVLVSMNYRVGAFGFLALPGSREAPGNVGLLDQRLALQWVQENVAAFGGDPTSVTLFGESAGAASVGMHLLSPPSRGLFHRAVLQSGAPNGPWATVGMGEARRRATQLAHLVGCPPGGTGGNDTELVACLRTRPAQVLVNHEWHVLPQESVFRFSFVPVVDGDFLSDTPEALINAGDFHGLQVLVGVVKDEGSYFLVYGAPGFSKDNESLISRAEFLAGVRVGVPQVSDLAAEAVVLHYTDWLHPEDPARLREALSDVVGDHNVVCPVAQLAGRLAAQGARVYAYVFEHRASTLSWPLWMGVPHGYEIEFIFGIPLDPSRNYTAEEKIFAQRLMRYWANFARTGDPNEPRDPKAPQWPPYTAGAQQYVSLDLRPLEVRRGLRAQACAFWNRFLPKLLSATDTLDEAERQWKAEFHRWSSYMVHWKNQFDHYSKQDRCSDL
# How it was run: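 Actives from a duplicate single-point screen (25 uM) were followed up in concentration series. Enzyme activity read by absorbance (colorimetric) 0.33 hour after dosing, cell-free, normalized to DMSO, with loss of signal scored.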
# [5] = system: rat Monoamine Oxidase, MAO-A, Central (MAOAC), gene 29253; test: NVS_ENZ_rMAOAC: NovaScreen (NVS) Enzymatic Assay for rat Monoamine Oxidase, MAO-A, Central (MAOAC) (AID 2283243);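 further: potency refers to inhibition seen as signal drop below DMSO baseline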
# How it was run: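 Single-concentration duplicate testing at 25 uM, then concentration-response for actives, in a lysate-based radiodetection MAO-A activity assay from rat brain. Enzyme activity measured 1.5 hours post-dosing; DMSO served as negative control and baseline.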
# [6] = molecular target: Caspase-1 (Homo sapiens) (UniProt P29466); test: NVS_ENZ_hCASP1: NovaScreen (NVS) Enzymatic Assay for human Caspase 1 (CASP1) (AID 2283132)
# Chain of Caspase-1 (Homo sapiens) (P29466 whole entry, looked up): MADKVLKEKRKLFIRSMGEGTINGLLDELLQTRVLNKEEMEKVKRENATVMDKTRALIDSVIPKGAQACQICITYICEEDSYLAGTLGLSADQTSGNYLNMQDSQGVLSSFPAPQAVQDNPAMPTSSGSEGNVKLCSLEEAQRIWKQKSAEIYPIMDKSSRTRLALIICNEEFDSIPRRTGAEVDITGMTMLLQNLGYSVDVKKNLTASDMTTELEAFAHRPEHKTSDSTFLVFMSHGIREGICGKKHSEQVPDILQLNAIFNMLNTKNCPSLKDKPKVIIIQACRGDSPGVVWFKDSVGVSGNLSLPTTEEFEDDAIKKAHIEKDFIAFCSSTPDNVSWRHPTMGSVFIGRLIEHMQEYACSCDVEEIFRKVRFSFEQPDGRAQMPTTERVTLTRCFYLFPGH
# How it was run: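 Compounds were first tested in duplicate at 25 uM, with follow-up concentration series up to 50 uM. The bacterially expressed enzyme was read by fluorescence at 1 h post-dosing. Signal loss versus DMSO baseline indicates reduced enzyme activity.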
# [7] = molecular target: human Ephrin type-B Receptor 2 (EphB2), EPHB2 (gene 2048) (UniProt P29323); test: NVS_ENZ_hEphB2: NovaScreen (NVS) Enzymatic Assay for human Ephrin type-B Receptor 2 (EphB2) (AID 2283156)
# Chain of human Ephrin type-B Receptor 2 (EphB2), EPHB2 (gene 2048) (P29323 whole entry, looked up): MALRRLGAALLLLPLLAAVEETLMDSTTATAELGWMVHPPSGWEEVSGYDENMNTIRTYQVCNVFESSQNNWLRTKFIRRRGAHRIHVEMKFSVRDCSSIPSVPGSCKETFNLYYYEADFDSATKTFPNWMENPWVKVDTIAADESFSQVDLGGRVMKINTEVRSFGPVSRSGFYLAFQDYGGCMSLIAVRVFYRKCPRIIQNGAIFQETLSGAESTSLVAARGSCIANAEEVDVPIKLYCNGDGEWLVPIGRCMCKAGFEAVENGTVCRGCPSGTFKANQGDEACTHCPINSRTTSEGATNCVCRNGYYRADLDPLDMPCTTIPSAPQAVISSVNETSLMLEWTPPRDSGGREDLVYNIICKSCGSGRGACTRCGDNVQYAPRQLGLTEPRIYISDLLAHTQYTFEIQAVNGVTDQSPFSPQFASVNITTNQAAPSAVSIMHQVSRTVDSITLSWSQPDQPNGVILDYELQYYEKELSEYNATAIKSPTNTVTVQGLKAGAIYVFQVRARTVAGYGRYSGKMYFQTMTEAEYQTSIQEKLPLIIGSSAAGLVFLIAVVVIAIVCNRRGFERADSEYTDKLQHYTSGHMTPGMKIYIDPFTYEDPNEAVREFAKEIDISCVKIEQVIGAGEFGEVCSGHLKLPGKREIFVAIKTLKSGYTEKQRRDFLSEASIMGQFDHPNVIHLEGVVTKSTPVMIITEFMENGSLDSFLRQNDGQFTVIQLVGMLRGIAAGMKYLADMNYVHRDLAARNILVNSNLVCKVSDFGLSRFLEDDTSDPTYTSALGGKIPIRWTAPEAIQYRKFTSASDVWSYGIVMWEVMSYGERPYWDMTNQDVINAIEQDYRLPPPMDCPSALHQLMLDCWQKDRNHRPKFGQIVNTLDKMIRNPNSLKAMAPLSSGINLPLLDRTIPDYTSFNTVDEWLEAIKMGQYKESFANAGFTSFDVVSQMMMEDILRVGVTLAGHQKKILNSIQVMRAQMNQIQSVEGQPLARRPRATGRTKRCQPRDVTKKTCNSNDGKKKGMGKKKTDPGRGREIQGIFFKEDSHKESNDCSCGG
# How it was run: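 Compounds were first tested in duplicate at 25 uM, with hits rerun singly in concentration series up to 50 uM. Enzyme activity on fluorescent substrate was read at 1 h by mobility-shift separation, scored as signal loss relative to DMSO.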
# [8] = system: guinea pig Atrionatriuretic Peptide Receptor A (ANPA), gene 100135578; test: NVS_GPCR_gANPA: NovaScreen (NVS) G Protein-Coupled Receptor Assay for guinea pig Atrionatriuretic Peptide Receptor A (ANPA) (AID 2283291)
# How it was run: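 Displacement of specific radioligand from guinea pig cerebellum membranes was read by scintillation after 1 h. A duplicate single-point screen at 25 uM was followed by a concentration series up to 50 uM, analysed relative to DMSO.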
smiles,measurement,setting,value
FC(F)(F)C(F)(F)C(F)(F)C(F)(F)C(F)(F)C(F)(F)CC[Si](Cl)(Cl)Cl,outcome,[1],inactive
same,outcome,[2],inactive
FC(F)(F)C(F)(F)C(F)(F)C(F)(F)C(F)(F)C(F)(F)C(F)(F)I,outcome,[1],inactive
same,outcome,[2],inactive
CC(=O)[C@H]1CC[C@H]2[C@@H]3CCC4=CC(=O)CC[C@]4(C)[C@H]3CC[C@]12C,outcome,[3],inactive
same,AC50,[4],4.82 µM (active)
same,outcome,[5],inactive
O=C(O)CCC(F)(F)C(F)(F)C(F)(F)C(F)(F)C(F)(F)F,outcome,[1],inactive
same,outcome,[2],inactive
BrC1CCC(Br)C(Br)CCC(Br)C(Br)CCC1Br (configuration not stated),outcome,[3],inactive
Cc1cc(O)cc(C)c1Cl,AC50,[3],16.7 µM (active)
CCCCCCC(C)OC(=O)COc1nc(F)c(Cl)c(N)c1Cl (configuration not stated),AC50,[3],6.09 µM (active)
same,outcome,[6],inactive
same,outcome,[7],inactive
same,outcome,[5],inactive
same,outcome,[8],inactive
OCC(O)CC(F)(F)C(F)(F)C(F)(F)C(F)(F)C(F)(F)C(F)(F)C(F)(F)C(F)(F)F (configuration not stated),outcome,[1],inactive
same,outcome,[2],inactive
NC(=O)C(F)(F)C(F)(F)C(F)(F)C(F)F,outcome,[1],inactive
same,outcome,[2],inactive
OCC(F)(F)C(F)(F)C(F)(F)C(F)(F)C(F)(F)C(F)(F)C(F)(F)C(F)(F)C(F)(F)C(F)(F)C(F)(F)F,outcome,[1],inactive
same,outcome,[2],inactive
